The results in this text go back to PubChem BioAssay.

Active and inactive are the calls of the source.

One assay concerns the target Albumin (Bos taurus) (UniProt P02769). Briefly: bovine serum albumin binders on microarray, profiling panel, artefact control for SMM control protein annotation, biochemical, small-molecule microarray, Alexa647 label, 635/667 nm fluorescence (AID 1118).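 Also: score merges 667 nm emission intensity and signal-to-noise per printed compound spot.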 The following applies: BSA-A647 binding, fluorescence 635 nm, higher = more signal.
The nature of assay [1]: small-molecule microarray binders of probe aXIP, primary screen, biochemical, NeuroSMM set, 635/667 nm fluorescence (AID 1119).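 Also: probe is the protein aXip251-270 applied at 1 µg/mL to compound-printed slides; binding of probe to printed compounds measured as 667 nm fluorescence plus signal to noise.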 The following applies: higher = more signal, called active from +8 up or from −8 down.
Assay [2] in a line: small-molecule binders of probe aNOTCH3, primary screen, biochemical, small-molecule microarray, 635/667 nm fluorescence (AID 1120).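 Also: probe is a biotin-tagged antibody raised against NOTCH3 rather than NOTCH3 protein; score merges spot fluorescence near 667 nm with spot signal to noise.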 The following applies: higher = more signal.
A short description of assay [3]: small-molecule binders of probe aNOTCH2, primary screen, biochemical, small-molecule microarray, 635/667 nm fluorescence (AID 1121).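 Also: score merges feature fluorescence read at 667 nm with its signal to noise.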 Particulars: higher = more signal.
Assay [4] has as its target Carbonic anhydrase 2 (Homo sapiens) (UniProt P00918). Description: CAII small-molecule binders, profiling panel, biochemical, small-molecule microarray, Alexa647-labelled CAII (AID 1122). Particulars: CAII-A647 binding fluorescence, higher = more signal.
The nature of assay [5]: COS7 lysate on small-molecule microarray, probe aHis, 635 nm (AID 1123).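 Also: z-score combines 667nm fluorescence intensity with signal-to-noise per printed compound spot.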 The following applies: COS7 cell lysate, fluorescence, higher = more signal.
Assay [6] is described as follows: compound binding in COS7 lysate, probe aLAP1, primary screen, cell lysate, small-molecule microarray (AID 1124).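 Also: lysate comes from COS7 cells expressing LAP1 and is applied at 0.3 µg/mL; score merges spot fluorescence near 667 nm with signal-to-noise over triplicate slides.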 The following applies: probe aLAP1, fluorescence, higher = more signal.
The subject of another assay is Sam68 (KHDRBS1). Briefly: Sam68 small-molecule binders, primary screen, biochemical, small-molecule microarray, 635 nm fluorescence (AID 1125).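 Also: score merges 667 nm channel intensity with signal to noise over triplicate slides.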 The following applies: small-molecule microarray binding, higher = more signal.
In assay [7] the test system is Chordin-like protein 2 (CHRDL2). Briefly: CHRDL2 small-molecule binders, primary screen, biochemical, small-molecule microarray, 635 nm fluorescence (AID 1126).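 Also: printed compound slides probed with Chrdl2 protein at 4 µg/mL for 1 h at 4 C; score merges 667 nm emission intensity with signal to noise over three replicate slides.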 The following applies: small-molecule microarray binding, fluorescence 635 nm; higher = more signal.
Assay [8] deals with Concanavalin-A (Canavalia ensiformis) (UniProt P02866). Description: ConA small-molecule binders, primary screen, artefact control for SMM control protein annotation, biochemical, small-molecule microarray, Alexa647 label, 635 nm (AID 1127).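 Also: z combines 667 nm emission intensity with signal-to-noise across three replicate slides.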 Particulars: ConA-A647 binding fluorescence, higher = more signal.
Assay [9] can be described thus: anti-His antibody binders, primary screen, artefact control for SMM control protein annotation, biochemical, small-molecule microarray, 635 nm fluorescence (AID 1128).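 Also: score merges feature fluorescence with signal-to-noise for each printed compound spot.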 The following applies: anti-His Alexa647 antibody binding, higher = more signal.
The subject of assay [10] is Human papillomavirus type 1a E7 protein (residues 1-88). Briefly: HPV1a E7 small-molecule binders, primary screen, biochemical, small-molecule microarray, residues 1-88, 635 nm (AID 1129). The following applies: small-molecule microarray binding, fluorescence 635 nm; higher = more signal.
Assay [11] concerns the target Focal adhesion kinase 1 (Homo sapiens) (UniProt Q05397). Briefly: small-molecule microarray binders of FAK, primary screen, biochemical, 635/667 nm fluorescence, BSA, DTT (AID 1130).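 Also: composite of spot emission at 667 nm and signal to noise over triplicate slides.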 Particulars: PTK2 binding, 635 nm fluorescence, higher = more signal.
Assay [12] deals with Fibrinogen (Alexa647-labelled). Description: fibrinogen binders on compound microarrays, profiling panel, artefact control for SMM control-protein annotation, biochemical, small-molecule microarray, 635/667 nm fluorescence (AID 1131).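 Also: z-score merges 667 nm fluorescence with per-spot signal-to-noise over triplicate slides.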 Particulars: fibrinogen-A647 binding fluorescence, higher = more signal.
Assay [13] deals with Follistatin (Homo sapiens) (UniProt P19883). Description: follistatin binders on small-molecule microarrays, primary screen, biochemical, small-molecule microarray, 635/667 nm fluorescence (AID 1132). Particulars: FST binding, 635 nm fluorescence, higher = more signal.
The target in assay [14] is Fibroblast growth factor 2 (Homo sapiens) (UniProt P09038). Description: FGF2 binders on small-molecule microarrays, primary screen, biochemical, small-molecule microarray, 635/667 nm fluorescence (AID 1133). Particulars: small-molecule microarray binding, FGF2, fluorescence 635/667; higher = more signal.
Assay [15] is described as follows: mitochondrial membrane potential change in A549 cells, profiling panel, cell-based, JC-1 fluorescence, basal, 24 h, 100 nL (AID 1138).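 Also: A549 lung adenocarcinoma cells under basal conditions with no added stimulus; test concentration not given here.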 Particulars: higher = more signal.
For a further assay, the system named is Lefty1. Description: Lefty1 binders on small-molecule microarrays, primary screen, biochemical, small-molecule microarray, 635/667 nm fluorescence (AID 1139). The following applies: small-molecule microarray binding, fluorescence 635/667; higher = more signal.
In assay [16] the test system is wheat germ agglutinin (Triticum aestivum), Alexa647-labelled. Description: wheat germ agglutinin binders on compound microarrays, profiling panel, artefact control for SMM control-protein annotation, biochemical, small-molecule microarray, 635/667 nm fluorescence (AID 1140).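 Also: score merges 667 nm feature emission with signal to noise over triplicate slides.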 The following applies: WGA-A647 binding, 635 nm fluorescence, higher = more signal.
The target of assay [17] is Luciferin 4-monooxygenase (Photinus pyralis) (UniProt P08659). Description: firefly luciferase enzyme inhibitors, primary screen, biochemical, luminescence, purified enzyme, 2006 set (AID 1141).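 Also: cell-free assay with purified firefly luciferase at 100 ng per well in PBS; test concentration not given here.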 Particulars: SteadyGlo luminescence, 30 min, higher = more signal, called active from +8 up or from −8 down.
Luciferin 4-monooxygenase (Photinus pyralis), sequence (P08659 whole entry, looked up): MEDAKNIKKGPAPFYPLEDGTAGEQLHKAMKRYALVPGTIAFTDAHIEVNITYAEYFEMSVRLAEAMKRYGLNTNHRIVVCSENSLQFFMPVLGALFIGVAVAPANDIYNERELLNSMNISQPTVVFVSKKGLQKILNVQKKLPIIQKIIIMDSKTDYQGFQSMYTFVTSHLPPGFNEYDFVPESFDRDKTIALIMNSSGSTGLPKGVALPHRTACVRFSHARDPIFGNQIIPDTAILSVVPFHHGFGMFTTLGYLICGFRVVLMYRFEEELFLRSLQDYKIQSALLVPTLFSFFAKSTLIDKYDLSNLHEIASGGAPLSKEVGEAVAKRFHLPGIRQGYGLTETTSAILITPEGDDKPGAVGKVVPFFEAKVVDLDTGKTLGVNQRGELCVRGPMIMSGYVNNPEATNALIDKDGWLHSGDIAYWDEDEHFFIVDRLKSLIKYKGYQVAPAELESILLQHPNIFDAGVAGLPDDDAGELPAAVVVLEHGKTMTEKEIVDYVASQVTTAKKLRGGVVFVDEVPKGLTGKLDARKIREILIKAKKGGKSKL

Follistatin (Homo sapiens), sequence (P19883 whole entry, looked up): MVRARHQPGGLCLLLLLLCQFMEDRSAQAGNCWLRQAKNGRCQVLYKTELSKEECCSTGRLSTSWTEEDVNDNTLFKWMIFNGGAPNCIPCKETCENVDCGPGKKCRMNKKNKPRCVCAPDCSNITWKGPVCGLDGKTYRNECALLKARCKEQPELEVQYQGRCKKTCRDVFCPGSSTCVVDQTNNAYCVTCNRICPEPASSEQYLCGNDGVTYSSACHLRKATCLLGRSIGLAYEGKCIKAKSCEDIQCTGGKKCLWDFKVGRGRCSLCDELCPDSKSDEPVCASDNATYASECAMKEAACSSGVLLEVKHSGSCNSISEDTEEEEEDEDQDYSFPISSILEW
Concanavalin-A (Canavalia ensiformis), sequence (P02866 whole entry, looked up): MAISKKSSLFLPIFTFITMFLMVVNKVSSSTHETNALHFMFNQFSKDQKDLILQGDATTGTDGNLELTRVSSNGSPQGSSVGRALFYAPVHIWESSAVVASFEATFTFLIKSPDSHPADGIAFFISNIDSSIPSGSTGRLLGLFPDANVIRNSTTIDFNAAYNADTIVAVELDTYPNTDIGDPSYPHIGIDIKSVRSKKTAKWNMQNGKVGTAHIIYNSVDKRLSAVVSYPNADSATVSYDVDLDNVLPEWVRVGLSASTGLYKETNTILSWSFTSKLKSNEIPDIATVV
Focal adhesion kinase 1 (Homo sapiens), sequence (Q05397 whole entry, looked up): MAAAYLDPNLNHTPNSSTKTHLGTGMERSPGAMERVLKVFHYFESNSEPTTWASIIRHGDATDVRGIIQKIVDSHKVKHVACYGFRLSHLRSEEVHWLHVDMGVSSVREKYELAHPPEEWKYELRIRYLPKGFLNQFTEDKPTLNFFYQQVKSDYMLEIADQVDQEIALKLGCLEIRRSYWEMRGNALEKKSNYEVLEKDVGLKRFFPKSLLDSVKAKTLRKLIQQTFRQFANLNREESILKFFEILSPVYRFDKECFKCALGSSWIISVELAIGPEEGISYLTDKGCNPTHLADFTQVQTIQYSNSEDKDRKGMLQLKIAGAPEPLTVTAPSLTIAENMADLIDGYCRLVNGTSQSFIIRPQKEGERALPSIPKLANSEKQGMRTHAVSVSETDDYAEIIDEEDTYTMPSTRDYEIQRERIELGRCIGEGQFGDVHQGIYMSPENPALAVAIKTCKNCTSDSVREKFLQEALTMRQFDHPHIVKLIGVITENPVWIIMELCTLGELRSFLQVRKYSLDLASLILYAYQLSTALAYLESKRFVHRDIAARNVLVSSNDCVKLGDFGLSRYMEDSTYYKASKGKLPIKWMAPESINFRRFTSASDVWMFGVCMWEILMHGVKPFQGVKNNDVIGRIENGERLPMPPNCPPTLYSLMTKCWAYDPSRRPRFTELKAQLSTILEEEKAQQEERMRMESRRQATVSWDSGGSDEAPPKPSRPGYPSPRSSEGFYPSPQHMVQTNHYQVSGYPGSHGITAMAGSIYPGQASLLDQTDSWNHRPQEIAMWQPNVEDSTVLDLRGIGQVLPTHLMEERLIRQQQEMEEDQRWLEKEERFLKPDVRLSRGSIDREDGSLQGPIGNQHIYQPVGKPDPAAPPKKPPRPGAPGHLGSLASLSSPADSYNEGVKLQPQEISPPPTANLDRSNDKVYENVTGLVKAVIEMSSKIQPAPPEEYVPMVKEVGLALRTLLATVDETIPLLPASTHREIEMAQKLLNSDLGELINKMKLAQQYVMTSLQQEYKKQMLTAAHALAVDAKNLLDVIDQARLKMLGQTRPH
Albumin (Bos taurus), sequence (P02769 whole entry, looked up): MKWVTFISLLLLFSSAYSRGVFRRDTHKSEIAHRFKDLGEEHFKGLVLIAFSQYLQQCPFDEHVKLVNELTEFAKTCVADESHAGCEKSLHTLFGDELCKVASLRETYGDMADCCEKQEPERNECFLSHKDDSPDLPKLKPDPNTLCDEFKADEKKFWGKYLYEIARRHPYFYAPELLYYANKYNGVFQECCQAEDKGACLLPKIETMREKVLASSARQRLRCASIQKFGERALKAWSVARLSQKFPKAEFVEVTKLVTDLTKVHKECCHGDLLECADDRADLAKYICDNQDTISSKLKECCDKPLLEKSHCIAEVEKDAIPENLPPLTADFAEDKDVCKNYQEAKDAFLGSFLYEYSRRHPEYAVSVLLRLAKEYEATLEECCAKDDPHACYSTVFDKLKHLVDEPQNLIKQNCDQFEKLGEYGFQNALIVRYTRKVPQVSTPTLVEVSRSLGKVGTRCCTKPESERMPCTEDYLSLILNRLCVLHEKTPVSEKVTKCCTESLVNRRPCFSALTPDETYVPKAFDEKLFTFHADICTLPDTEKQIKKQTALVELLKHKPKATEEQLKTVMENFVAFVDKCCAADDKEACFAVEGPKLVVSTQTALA
Fibroblast growth factor 2 (Homo sapiens), sequence (P09038 whole entry, looked up): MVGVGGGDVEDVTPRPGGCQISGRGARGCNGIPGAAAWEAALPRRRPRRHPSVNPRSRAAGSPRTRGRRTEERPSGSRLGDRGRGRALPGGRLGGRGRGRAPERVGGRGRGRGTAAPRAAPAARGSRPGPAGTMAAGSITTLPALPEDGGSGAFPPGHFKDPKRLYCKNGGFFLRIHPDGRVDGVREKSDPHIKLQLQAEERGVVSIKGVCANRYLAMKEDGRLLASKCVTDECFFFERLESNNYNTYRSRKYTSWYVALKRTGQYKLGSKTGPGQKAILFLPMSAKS

Turning to `COCCCNC(=O)[C@]1(Cc2ccccc2)N=C(c2ccc(OCCCO)cc2)O[C@@H]1c1ccccc1CN=[N+]=[N-]`, the composite z-score with Albumin (Bos taurus) turned out to be 0.999; in assay [2] it was 0.16; in assay [3] it was 0.266; in assay [4], 0.694; in assay [5], 3.21; in [6], 0.465. In addition, the composite z-score with Sam68 (KHDRBS1) is 1.28; in assay [7], -0.431; in assay [8], 1.16; in assay [9], 2.51; in assay [10], 1.14; in assay [11] it was 0.802. Also, the composite z-score in assay [12] is 0.957; in assay [13], 1.31; in [14] it was 1.46; in the assay with Lefty1, -0.0031; in assay [16] it was 0.963. Also, the composite Z-score in assay [1] is -0.127 (inactive). Also, the z-score in assay [15] is 1.16; in [17] it was -0.932 (inactive).
`O=C1C2C=CC(C(O)COCc3ccccc3)N(Nc3ccc([N+](=O)[O-])cc3)C2C(=O)N1c1ccccc1` (stereo not given): the composite z-score amounted to 0.734 in the assay with Albumin (Bos taurus); 0.271 in [2]; 0.0449 in assay [3]; 0.766 in [4]; 2.9 in assay [5]; 0.143 in assay [6]. For the same molecule, the composite z-score amounted to 1.31 in the assay on Sam68 (KHDRBS1); 0.412 in [7]; 0.519 in assay [8]; 1.55 in assay [9]; 1.25 in [10]; 1.19 in assay [11]. Moreover, the composite z-score was determined as 0.983 in [12]; 1.13 in assay [13]; 0.119 in [14]; 0.638 in the assay with Lefty1; 0.955 in [16]. Further, in assay [1], the composite Z-score is 0.845 (inactive). Besides, the z-score in assay [15] was -0.738; in assay [17], 1.54 (inactive).
As to `COc1ccc([Si](C)(C)[C@H]2[C@H](CC(=O)N3CCC[C@H]3CO)O[C@@]3(C(=O)N(Cc4cccc(N5CCOC5=O)c4)c4ccccc43)[C@@H]2C)cc1`, the composite z-score is -0.185 with Albumin (Bos taurus); -0.095 in assay [2]; -0.151 in assay [3]; 0.334 in assay [4]; 0.626 in [5]; 0.218 in assay [6]. Moreover, the composite z-score in the assay on Sam68 (KHDRBS1) is 1.26; in assay [7] it was 1.36; in assay [8], 0.996; in assay [9], 1.3; in [10] it was 0.883; in assay [11], 0.266. Further, the composite z-score in [12] came out at 0.405; in [13] it was 1.42; in assay [14] it was 1.64; in the assay with Lefty1, 1.47; in [16] it was 0.149. Also, the composite Z-score in [1] is -0.0054 (inactive). Moreover, the z-score in assay [15] was 1.1; in [17], 0.526 (inactive).
For the molecule `COC(=O)c1c(CC[C@@H](CO)NC(=O)N[C@@H](Cc2ccccc2)Cn2cc(-c3ccccn3)nn2)oc(C(=O)N2CCOCC2)c1C(=O)OC`, the composite z-score is 0.15 in the assay with Albumin (Bos taurus); 0.0562 in [2]; -0.0928 in [3]; 0.696 in [4]; 0.0795 in [5]; -0.425 in [6]. In addition, the composite z-score was -0.23 in the assay with Sam68 (KHDRBS1); -0.488 in assay [7]; -0.376 in [8]; -0.241 in assay [9]; -0.341 in assay [10]; 0.384 in assay [11]. Moreover, the composite z-score was -0.405 in assay [12]; 0.57 in assay [13]; -0.129 in assay [14]; 0.795 with Lefty1; 0 in [16]. Also, the composite Z-score in [1] was 0.255 (inactive). Further, the z-score in [15] was -0.187; in assay [17], 1.1 (inactive).
Consider `CCC(CC)C(O)C1C=CC2C(=O)N(c3ccccc3)C(=O)C2N1Nc1ccccc1` (stereo not given), for which the composite z-score with Albumin (Bos taurus) is 0.803; in assay [2], 0.708; in [3], 0.272; in [4], 0.491; in assay [5], 2.44; in assay [6] it was 0.383. The composite z-score in the assay with Sam68 (KHDRBS1) was 1.31; in assay [7], 0.0429; in [8], 1.16; in [9] it was 1.51; in assay [10], 1.25; in assay [11], 0.633. For the same molecule, the composite z-score in assay [12] worked out at 1; in [13], 1.06; in [14], 0.514; with Lefty1, 0.858; in [16], 1.03. Besides, in [1], the composite Z-score was 0.62 (inactive). Also, the z-score in assay [15] was -0.117; in [17], -1.9 (inactive).
